Survival data for 93 molecules are collected here from PubChem BioAssay AID463173 (ICCB-Longwood Screening Facility, Harvard Medical School, 2010).

Each structure is given as a SMILES string. Screen size: about 52,000 compounds; about 1,700 (3.3%) were called active. This excerpt belongs to a sample that is enriched for actives. Unmarked numbers belong to inactive results. Cut-off read from the data, not from the text of the source: active = survival mostly below about 52% (no sharp cut-off); inactive = mostly above about 56%.

This assay has as its system Wild type. The assay can be described thus: S. aureus survival, RN4220 and DeltatarO strains – OD600, teichoic acid synthesis inhibitors, primary screen (AID 463173). To be noted: S. aureus RN4220 wild type/DeltatarO growth, OD600, 18 h, active compounds read low, screened at 18.75 µg/mL (by protocol).
As for `COc1ccc(-c2cc(C(F)(F)F)nc(SCC(=O)NCc3ccc(OC)c(OC)c3)n2)cc1`, the survival was 97%.

With `CCOC(=O)CNc1ncnc2c1nnn2C`, the survival is 22%.

In the case of `CC(=O)c1ccc(NC(=O)C2CCC(CNS(=O)(=O)c3cccs3)CC2)cc1` (stereo not drawn), the survival is 60%.

For `COc1ccc(CNC(=O)c2cc3c(=O)n(Cc4cccs4)ccc3nc2C)cc1`, the survival is 10% (active).

`Cc1ccc(Cn2c(=O)n(Cc3ccccc3Cl)c(=O)c3ccccc32)cc1`: the survival was 56%.

Consider `COc1ccc(C2C(C(N)=O)=C(C)Nc3nc(SCc4ccccc4Cl)nn32)cc1OC` (stereo not drawn), for which the survival is 143%.

For `CCCOc1ccc(C2C(=O)N(C3CCC(C)CC3)CC(=O)N2CCC2=CCCCC2)cc1OC` (stereo not drawn), the survival was 87%.

Turning to `Cc1ccc(C)c(CNC(=O)C2CCN(c3nc4ccccc4nc3C(F)(F)F)CC2)c1`, the survival was 88%.

`O=C(CSc1nc2ccccc2c(=O)n1Cc1ccco1)Nc1ccccc1`: the survival was 106%.

Consider `CCOc1ccc(NC(=O)CC2C(=O)N(c3cccc(C)c3)C(=O)N2Cc2cccs2)cc1` (stereo not drawn), for which the survival is 85%.

For `Cc1ccccc1CNC(=O)c1ccc(CSc2nc3cccnc3n2Cc2ccccc2)cc1`, the survival is 47%.

As for `Cc1c(C(=O)OC(C)C)sc(NC(=O)C2c3ccccc3Oc3ccccc32)c1C(=O)OC(C)C`, the survival was 87%.

For `O=C(Nc1nnc(S(=O)(=O)N2CCCc3ccccc32)s1)c1cccc(Cl)c1`, the survival is 6% (active).

In the case of `CCC(C)c1ccc(OCC(=O)Nc2cccc3ccc(C)nc23)cc1` (stereo not drawn), the survival is -12% (active).

With `Cc1ccc(C2=NN(CC(=O)NCCCN(CC(C)C)CC(C)C)C(=O)CC2)cc1`, the survival was 84%.

Turning to `Cc1ccccc1Cn1c(COc2ccc(Cl)cc2)nc2ccccc21`, the survival was 130%.

On to `COc1ccc(Cl)cc1N=C1NC(=O)CC(C(=O)Nc2ccccc2C(F)(F)F)S1` (stereo not drawn), for which the survival was 71%.

As for `Clc1cccc(-n2ncc3c(N4CCCCCC4)ncnc32)c1`, the survival was 81%.

Take `CCN(CC(O)COc1ccc(OCC(O)CN(CC)C2CCCCC2)cc1)C1CCCCC1` (stereo not drawn): the survival was 109%.

For the molecule `Cc1nc2nc(SCC(=O)NCc3ccccc3Cl)nn2c(C)c1Cc1ccccc1`, the survival is 68%.

`Cn1c(C(=O)NCCc2ccccc2)cc2cc(S(=O)(=O)N3CCCCC3)ccc21`: the survival was 73%.

Consider `CCCCn1c(SCc2ccccc2C#N)nc2c(sc3ccccc32)c1=O`, for which the survival is 14% (active).

`COC(=O)c1cc2c(ccn2-c2ccc(F)cc2)n1Cc1ccccc1`: the survival is 88%.

As to `COc1ccccc1Cn1cc(C(=O)c2ccc(C)cc2)c(=O)c2cc(F)cc(F)c21`, the survival is 81%.

Take `Cc1ccc(CN2CCCn3nc(C(=O)NCCc4ccccc4C)cc3C2=O)cc1`: the survival was 79%.

With `CCOc1ccc(C(=O)Nc2ccccc2C(=O)OCc2cc(=O)n3nc(C4CC4)sc3n2)cc1`, the survival is 78%.

For `Cc1ccc2oc(=O)n(CCNC(=O)Nc3ccc(C)c(F)c3)c2c1`, the survival is 108%.

With `CCn1ccc2cc(S(=O)(=O)N3CCCN(C(=O)NCC(=O)OC)CC3)ccc21`, the survival was 128%.

In the case of `Cc1ccc2c(c1C)NC(=O)CC2c1ccc(Cl)cc1Cl` (stereo not drawn), the survival was 1% (active).

Regarding `COc1cc(OC)cc(C(=O)Nc2ccccc2-c2nc3ccccc3s2)c1`, the survival was 41%.

With `CSc1ncc(C(=O)N2CCN(c3ccc(Cl)cc3)CC2)c(C)n1`, the survival was 124%.

As for `CCCn1c(=O)c2sccc2n2c(CCCC(=O)NCCOC)nnc12`, the survival is 97%.

`CN(C)c1ccc(-c2nc(-c3cccs3)c(-c3cccs3)[nH]2)cc1`: the survival was 65%.

As to `COc1cc([N+](=O)[O-])ccc1NC(=O)N1CCN(c2cc(-c3noc(C)n3)ccc2C)CC1`, the survival was 78%.

Turning to `CCCc1cc(=O)oc2cc(C)c3c(-c4ccccc4)coc3c12`, the survival was 66%.

`CCOCCCn1c(SCC(=O)Nc2ccccc2OC)nc2c(oc3ccccc32)c1=O`: the survival is 81%.

Consider `COc1ccccc1N1CCN(C(=O)c2ccc(CS(=O)c3ccccc3C)o2)CC1` (stereo not drawn), for which the survival was 75%.

On to `CCCCc1c(C)nc2c(-c3ccc(OC)cc3)c(C)[nH]n2c1=O`, for which the survival was 12% (active).

Take `CCOc1ccc(NC(=O)c2c(Nc3ccccc3C)sc(C(=O)c3ccccc3)c2N)cc1`: the survival is 83%.

As to `CC(C)(C)c1ccc(Cn2c(=N)n(CC(O)c3ccco3)c3ccccc32)cc1` (stereo not drawn), the survival was 53% (active).

`CCc1ccc(S(=O)(=O)NCCc2csc3nc(-c4ccccc4)nn23)s1`: the survival is 129%.

Regarding `COc1ccc(OCC(=O)N(Cc2cccs2)c2ccc(OC)cc2)cc1`, the survival is 85%.

With `O=c1[nH]c2cc3c(cc2cc1CN(CCN1CCOCC1)C(=S)Nc1ccccc1)OCCO3`, the survival was 109%.

For the molecule `Cc1cccc(CSc2nnc3[nH]c(=O)cc(-c4ccccc4)n23)c1`, the survival was 80%.

Consider `N#C/C(=C/c1ccc(O)cc1)c1nc(-c2ccc(-c3ccccc3)cc2)cs1`, for which the survival was 0% (active).

Take `CCOC(=O)c1c(Nc2cccc(C)c2)nnc(-c2ccccc2)c1-c1ccccc1`: the survival was 0% (active).

For the molecule `O=C(Nc1ccccc1F)c1oc2ccccc2c1NC(=O)c1c(F)cccc1F`, the survival was 53%.

Consider `Cc1ccc(C)c(N2CCN(c3nc4ccccc4c(=O)n3-c3ccc(Cl)cc3)CC2)c1`, for which the survival is 78%.

`COC(=O)c1sc(NC(=O)/C=C/c2ccc(OC)c(OC)c2)c(C(=O)OC)c1C`: the survival was 55%.

As to `CN(C)c1ccc(NC(=O)CSc2nc3ccsc3c(=O)n2CCCCCC(=O)O)cc1`, the survival was 70%.

Turning to `Cc1ccc(NC(=O)Cn2c(=O)n(-c3ccccc3)c(=O)c3ccc(C(=O)NCc4ccc5c(c4)OCO5)cc32)c(C)c1`, the survival is 138%.

As for `COc1ccc(C2=C(Nc3ccc(C)c(C)c3)c3ccccc3C2=O)cc1`, the survival was 90%.

Regarding `COc1ccccc1OCc1ccc(C(=O)NCc2ccncc2)o1`, the survival is 116%.

`Cc1cc(C)cc(OCC(=O)Nc2ccc(S(=O)(=O)Nc3onc(C)c3C)cc2)c1`: the survival is 73%.

In the case of `O=C1CS(=O)(=O)C2(C(=O)N(Cc3ccccc3)c3ccccc32)N1c1ccccc1` (stereo not drawn), the survival was 132%.

Turning to `CCOc1ccccc1N(C)C(=O)c1cc2c(s1)-c1ccccc1OC2`, the survival is 13% (active).

As for `COc1ccc(NC(=O)NCCc2c(C)nn(C)c2C)c(OC)c1`, the survival was 57%.

With `CCc1ccccc1NC(=O)Cn1nc(C(F)(F)F)c2c1CCC2`, the survival is 74%.

Consider `Cc1ccc(C)c(NC(=O)C(=O)NCCc2csc3nc(-c4ccccc4C)nn23)c1`, for which the survival is 129%.

On to `Cc1ccc(NC(=O)c2c(NC(=O)c3ccccc3)sc3c2CCC3)cc1`, for which the survival is 79%.

`CN1CCN(c2ncc3c(n2)CCN(Cc2ccccc2Cl)C3)CC1`: the survival was 71%.

As to `CCCn1c(=O)sc2cc(NC(=O)c3ccccc3Cl)ccc21`, the survival was 71%.

As to `Cc1ccc2ccc3cc(C(=O)N4CCN(c5ccccc5)CC4)nc3c2[nH]1`, the survival was 128%.

As to `O=C(Nc1ccc(C(=O)N2CCN(c3ccccc3)CC2)cc1)c1nsc2ccccc12`, the survival was -3% (active).

Consider `CC(=O)N1CCc2c(sc3c2c(=O)n(-c2ccccc2)c(=O)n3CC(=O)c2ccc(F)cc2)C1`, for which the survival was 91%.

On to `Cc1oc2ccc(O)c(CN(C)Cc3ccccc3)c2c1C(=O)Nc1cccc(C(F)(F)F)c1`, for which the survival was 10% (active).

As for `Cc1ccc(O)c(-c2n[nH]c3c2C(c2ccc(F)cc2)N(Cc2ccco2)C3=O)c1` (stereo not drawn), the survival was 2% (active).

With `Cc1cccc(-c2nc(SCC(=O)NCC3CCCO3)c3c(=O)n(C)c(=O)n(C)c3n2)c1` (stereo not drawn), the survival was 128%.

Consider `COc1cc(NC(=O)c2noc3c2CC(C(C)(C)C)CC3)cc(OC)c1OC` (stereo not drawn), for which the survival was 68%.

With `CCCCN(C)C(=O)Cn1c(SCC(=O)Nc2ccc(C)c(C)c2)nc2ccccc21`, the survival is 14% (active).

`COc1cc(NC(=O)C2CCN(S(=O)(=O)c3c(C)noc3/C=C/c3ccccc3F)CC2)cc(OC)c1OC`: the survival was 64%.

On to `COC(=O)c1ccc(OC)c(CN2CCCN(Cc3ccc(C)cc3)S2(=O)=O)c1`, for which the survival is -3% (active).

For the molecule `COc1ccc(-c2c3c(=O)n(C)c(=O)n(C)c3c3c(C)nc4ccccc4n23)cc1`, the survival was 74%.

For the molecule `CCOc1ccc(NC(=O)CC2Nc3cccc4cccc(c34)NC2=O)cc1` (stereo not drawn), the survival was 63%.

With `Cc1cccc(C)c1OCCn1c(C2CC(=O)N(c3cccc(Cl)c3)C2)nc2ccccc21` (stereo not drawn), the survival was 84%.

`Cc1ccc2c(CNC3CCCC3)c(C(=O)O)n(Cc3ccc(F)cc3)c2c1`: the survival was 111%.

As to `Cc1ccc(-c2nc(NC(=O)CSc3cc(C)c4ccccc4n3)ns2)cc1`, the survival is 71%.

In the case of `Cc1cccc(OCC(=O)Nc2cccc(C(=O)OCc3cc(=O)n4c(C)csc4n3)c2)c1`, the survival was -6% (active).

As for `C=CCn1c2ccccc2c2ccccc21`, the survival was 80%.

Regarding `O=C(NCc1ccco1)c1ccc(Cn2c(SCc3ccccc3F)nc3cccnc32)cc1`, the survival was 74%.

In the case of `Fc1ccc(Nc2ncnc3onc(-c4ccc(Cl)cc4)c23)cc1Cl`, the survival is 71%.

For `CCc1ccc(N2C(=O)C3C4CCCC4=C4CCCC4C3C2=O)cc1` (stereo not drawn), the survival was 116%.

Regarding `COc1cc(C(=O)Nc2c(C(=O)Nc3ccccc3F)oc3ccccc23)cc(OC)c1OC`, the survival was 68%.

Take `COc1ccc(NC(=O)c2oc3ccccc3c2NC(=O)Cc2coc3ccc(C)cc23)cc1`: the survival is 85%.

Turning to `Cc1nn(S(=O)(=O)c2ccccc2)c(C)c1S(=O)(=O)N1CCC(C)CC1`, the survival was 81%.

On to `Cc1ccc(Nc2sc(C(=O)c3ccccc3)c(N)c2C(=O)NC(C)C)cc1`, for which the survival was 78%.

Consider `COc1ccc(N2CCN(C(=O)c3ccc(CS(=O)(=O)c4ccc(Br)cc4)o3)CC2)cc1`, for which the survival is 132%.

As for `CCc1ccc(NC(=O)N2CCN(C(=O)c3nsc4ccccc34)CC2)cc1`, the survival is 76%.

As to `CCOCCCNC(=O)c1cnc2sc(N3CCCCCC3)nn2c1=O`, the survival was 68%.

As for `CC(=O)N1CCc2c(sc(NC(=O)CSc3ccccc3)c2-c2nc3ccccc3s2)C1`, the survival was 120%.

`CCc1ccc(C(=O)c2cn(CC(=O)Nc3ccc(OC)c(Cl)c3)c3nc(C)ccc3c2=O)cc1`: the survival is 119%.

For the molecule `c1ccc(-c2nc(N3CCCCC3)c3ccccc3n2)cc1`, the survival was 130%.

On to `CCc1ccc(OC(C)C(=O)N2CCC(c3nc4ccccc4s3)CC2)cc1` (stereo not drawn), for which the survival was 35%.
